# Tested on: not listed separately
# Assay: modulators of HCV replicon luciferase signal, primary screen, HCV replication inhibitor project, Huh7 cells, luciferase reporter (AID 1109);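 note: huh7 hepatoma cells harbouring a luciferase neomycin HCV replicon reporter; luciferase luminescence as measure of HCV replicon replication; test concentration not given here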
# Conditions: 48 h, higher = more signal
row,Compound,z-score
1,CC(=O)NCCCC[C@@H]1NC(=O)[C@@H]2C[C@H](C(=O)NCCCCCCN(C)C)[C@H](c3ccc(O)cc3)N2C1=O,1.08
2,CCCC=C(CCC)[C@@H](NC(=O)c1ccccc1)c1ccccc1,-0.12
3,C=CCC(OC(C)=O)[C@@H]1[C@@H](N(Cc2ccc(-c3cccc(C(F)(F)F)c3)o2)C(=O)Cc2ccc(F)cc2)c2cc(OCCCO)ccc2N1C(=O)c1ccc(-c2ccccc2)cc1 (stereo partly drawn),-0.583
4,CO[C@H]1COC(=O)[C@@H](C)NC(=O)CC=C[C@@H](C)[C@H](OC)COC(=O)CC=C[C@@H]1C,-0.355
5,COc1ccc([Si](C)(C)[C@H]2[C@H](CCO)O[C@@]3(C(=O)N(Cc4ccccc4)c4ccc(N5C(=O)c6cccc7cccc5c67)cc43)[C@@H]2C)cc1,-4.5
6,O=C/C=C/c1ccc(/C=C/c2ccccc2)cc1,0.783
7,O=C(CS)NCCCCCNC(=O)[C@H]1C[C@H]2C(=O)N3CCC[C@H]3C(=O)N2[C@H]1c1ccc(O)cc1,0.0187
8,CO[C@H]1COC(=O)[C@H](C)NC(=O)CC=C[C@@H](C)[C@H](NS(=O)(=O)c2ccc(C)cc2)COC(=O)CC=C[C@@H]1C,-0.05
9,O=C1C[C@@](C(=O)NC2CC2)(c2ccc([N+](=O)[O-])cc2)[C@@H](c2ccc(CO)cc2I)N1CC12CC3CC(CC(C3)C1)C2,-3.45
10,CO[C@H]1O[C@H](CO)[C@@H](OC(=O)CCc2ccccc2)[C@@H]2OC(=O)[C@H](Cc3cccc(Br)c3)C/C=C/C[C@@H](Cc3cccc(Br)c3)C(=O)O[C@@H]12,-0.93
11,Cc1ccc(S[C@]2(C(=O)NCCCN(C)C)CC(=O)N(C3CCCCC3)[C@@H]2c2ccc(CO)cc2I)cc1,-3.67
12,COc1cccc([C@H]2N[C@H](C(=O)O)CC[C@@H]2C)c1,0.53
13,O=C1O[C@H](c2ccccc2)[C@H](c2ccccc2)N2[C@H]1[C@@H](C(=O)NC[C@H](O)c1ccccc1)[C@]1(C(=O)Nc3ccc(C#CC4(O)CCCCCC4)cc31)[C@H]2c1ccc(OCCO)cc1,-2.41
14,CCCC[C@@H]1C[C@H]1[C@@H](NC(=O)c1cccs1)c1ccc(Cl)cc1,-1.27
15,Cc1ccc(N2C(=O)c3ccccc3[C@@H](C(=O)NCC(F)(F)F)[C@@H]2c2ccc(CO)cc2)nc1,0.643
16,COCCOC(=O)N1C(=O)[C@@]2(c3cc(C#CCNC(N)=O)ccc31)[C@H](c1ccc(OCCO)cc1)N1[C@H](c3ccccc3)[C@H](c3ccccc3)OC(=O)[C@H]1[C@@H]2C(=O)Nc1nc2ccccc2s1,-1.11
17,O=C1c2ccccc2[C@](Cc2ccccc2I)(C(=O)O)[C@H](c2ccc(CO)cc2)N1C1CCCCC1,-1.33

# Target: Left-right determination factor 2 (Homo sapiens) (UniProt O00292)
# Sequence (O00292 whole entry, looked up): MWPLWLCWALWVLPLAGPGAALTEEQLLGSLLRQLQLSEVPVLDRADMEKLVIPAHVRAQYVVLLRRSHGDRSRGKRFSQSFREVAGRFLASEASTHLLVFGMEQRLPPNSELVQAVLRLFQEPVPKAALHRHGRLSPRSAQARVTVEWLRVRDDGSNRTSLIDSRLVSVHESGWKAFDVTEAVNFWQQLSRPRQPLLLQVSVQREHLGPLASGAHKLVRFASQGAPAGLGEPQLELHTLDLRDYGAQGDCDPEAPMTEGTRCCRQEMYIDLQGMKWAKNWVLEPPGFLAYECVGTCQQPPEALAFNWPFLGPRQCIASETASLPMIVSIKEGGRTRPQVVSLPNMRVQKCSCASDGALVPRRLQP
# Assay: LEFTY2 binders on small-molecule microarrays, primary screen, biochemical, small-molecule microarray, 635 nm fluorescence scan (AID 1110)
# Conditions: LEFTY2 binding, higher = more signal
row,Compound,composite z-score
1,Cc1ccc(S[C@]2(C(=O)NC(C)C)CC(=O)N(C3Cc4ccccc4C3)[C@@H]2c2ccc(CO)cc2)cc1,-0.873
2,[N-]=[N+]=NCc1ccccc1C[C@]1(C(N)=O)N=C(c2ccc(OCCCO)cc2)O[C@H]1c1ccccc1CN=[N+]=[N-],-0.854
3,C[N+](C)(C)CCCC[C@@H]1NC(=O)[C@H]2C[C@@H](C(=O)NCc3ccc(F)cc3)[C@@H](c3cccc(OCCO)c3)N2C1=O,0.503
4,C=CCC(OC(C)=O)[C@@H]1[C@@H](N(Cc2ccc(-c3ccccc3)cc2)C(=O)c2ccc(-c3ccccc3)cc2)c2cc(OCCCO)ccc2N1C(=O)Cc1ccc(OC)cc1 (stereo partly drawn),0.241
5,CO[C@@H]1COC(=O)CC=C[C@@H](C)[C@H](OC)COC(=O)CC=C[C@H]1C,0.599
6,O=C(NCc1ccccc1)[C@@]1(CCS(=O)(=O)c2ccccc2)COC(c2ccc(OCCCO)cc2)=N1,-0.0893
7,C=C(CCCC)/C(=C/C[C@@H](OC(=O)c1ccncc1)c1cccc(OCCO)c1)c1cc(C(=O)OC)ccc1OC,0.725
8,CC(C)[Si]1(C(C)C)OCc2cc(C3CC3)nc(-c3ccccc3)c21,-0.231
9,C=CCOC(=O)[C@@H]1[C@H]2C(=O)O[C@H](c3ccccc3)[C@H](c3ccccc3)N2[C@H](c2ccc(OCCOC(=O)[C@H]3C[C@H]4C(=O)N[C@@H](CCCCNC(C)=O)C(=O)N4[C@H]3c3ccc(O)cc3)cc2)[C@@]12C(=O)Nc1ccc(I)cc12,0.576
10,CC(C)N1CC=CC23O[C@@H]4/C=C\CCCOC(=O)C4[C@H]2C(=O)N(CCCCCO)[C@@H]3C1=O (stereo partly drawn),-1.86
11,O=C1O[C@@H](c2ccccc2)[C@@H](c2ccccc2)N2[C@@H](c3ccc(OCCO)cc3)[C@]3(C(=O)Nc4ccc(C#CCCO)cc43)[C@@H](C(=O)N3CCN(c4ncccn4)CC3)[C@H]12,0.669
12,COC(=O)[C@@]1(Cc2ccc(OC)cc2)[C@H]2c3cc(C(=O)N(C)C)n(CCc4ccc(OC)c(Br)c4)c3C[C@H]2CN1C(=O)c1ccccc1,-0.239
13,CSCC[C@@H]1NC(=O)CC=C[C@@H](C)COC(=O)[C@H](CCSC)NC(=O)CC=C[C@@H](C)COC1=O,0.42
14,CO[C@@H]1COC(=O)CC=C[C@H](C)COC(=O)[C@H](Cc2ccccc2)NC(=O)CC=C[C@H]1C,1.31
15,CC(C)(C)OC(=O)CC[C@]1(C(=O)NCCN2CCOCC2)N=C(c2ccc(OCCCO)cc2)O[C@H]1c1ccccc1CN=[N+]=[N-],0.0415
16,CO[C@H]1O[C@H](CO)[C@@H](OC(=O)Nc2ccc3c(c2)OCO3)[C@H](OC(=O)Nc2ccccc2)[C@@H]1OC(=O)Nc1ccccc1,-0.0553
17,CCc1cccc(NC(=O)O[C@H]2[C@H](OC(=O)Nc3ccccc3)[C@@H](OC(=O)Nc3ccccc3)[C@@H](OC)O[C@@H]2CO)c1,0.273
18,CC(C)(C)OC(=O)CC[C@@]1(C(=O)NCc2ccccc2)N=C(c2ccc(OCCCO)cc2)O[C@@H]1c1ccccc1,0.144

row,Compound,composite z-score
1,C=CCNC(=O)[C@H]1[C@@H]2C(=O)O[C@@H](c3ccccc3)[C@@H](c3ccccc3)N2[C@@H](c2ccccc2OCCO)[C@]12C(=O)N(C(=O)OCCOC)c1ccc(C#CCNC(N)=O)cc12,0.398
2,CC(=O)NCCCC[C@@H]1NC(=O)[C@@H]2C[C@H](C(=O)NCCCCCCN(C)C)[C@H](c3ccc(O)cc3)N2C1=O,0.73
3,CCCC=C(CCC)[C@@H](NC(=O)c1ccccc1)c1ccccc1,-0.621
4,C=CCC(OC(C)=O)[C@@H]1[C@@H](N(Cc2ccc(-c3cccc(C(F)(F)F)c3)o2)C(=O)Cc2ccc(F)cc2)c2cc(OCCCO)ccc2N1C(=O)c1ccc(-c2ccccc2)cc1 (stereo partly drawn),-0.689
5,CO[C@H]1COC(=O)[C@@H](C)NC(=O)CC=C[C@@H](C)[C@H](OC)COC(=O)CC=C[C@@H]1C,1.39
6,COc1ccc([Si](C)(C)[C@H]2[C@H](CCO)O[C@@]3(C(=O)N(Cc4ccccc4)c4ccc(N5C(=O)c6cccc7cccc5c67)cc43)[C@@H]2C)cc1,-0.681
7,O=C/C=C/c1ccc(/C=C/c2ccccc2)cc1,0.0281
8,O=C(CS)NCCCCCNC(=O)[C@H]1C[C@H]2C(=O)N3CCC[C@H]3C(=O)N2[C@H]1c1ccc(O)cc1,0.679
9,CO[C@H]1COC(=O)[C@H](C)NC(=O)CC=C[C@@H](C)[C@H](NS(=O)(=O)c2ccc(C)cc2)COC(=O)CC=C[C@@H]1C,0.285
10,O=C1C[C@@](C(=O)NC2CC2)(c2ccc([N+](=O)[O-])cc2)[C@@H](c2ccc(CO)cc2I)N1CC12CC3CC(CC(C3)C1)C2,0.672
11,CO[C@H]1O[C@H](CO)[C@@H](OC(=O)CCc2ccccc2)[C@@H]2OC(=O)[C@H](Cc3cccc(Br)c3)C/C=C/C[C@@H](Cc3cccc(Br)c3)C(=O)O[C@@H]12,-0.798
12,Cc1ccc(S[C@]2(C(=O)NCCCN(C)C)CC(=O)N(C3CCCCC3)[C@@H]2c2ccc(CO)cc2I)cc1,-0.848
13,COc1cccc([C@H]2N[C@H](C(=O)O)CC[C@@H]2C)c1,0.0589
14,O=C1O[C@H](c2ccccc2)[C@H](c2ccccc2)N2[C@H]1[C@@H](C(=O)NC[C@H](O)c1ccccc1)[C@]1(C(=O)Nc3ccc(C#CC4(O)CCCCCC4)cc31)[C@H]2c1ccc(OCCO)cc1,-0.12
15,CCCC[C@@H]1C[C@H]1[C@@H](NC(=O)c1cccs1)c1ccc(Cl)cc1,-1.19
16,Cc1ccc(N2C(=O)c3ccccc3[C@@H](C(=O)NCC(F)(F)F)[C@@H]2c2ccc(CO)cc2)nc1,-3.15
17,COCCOC(=O)N1C(=O)[C@@]2(c3cc(C#CCNC(N)=O)ccc31)[C@H](c1ccc(OCCO)cc1)N1[C@H](c3ccccc3)[C@H](c3ccccc3)OC(=O)[C@H]1[C@@H]2C(=O)Nc1nc2ccccc2s1,1.24
18,O=C1c2ccccc2[C@](Cc2ccccc2I)(C(=O)O)[C@H](c2ccc(CO)cc2)N1C1CCCCC1,0.15
